# NadD block: NadD (S. aureus) enzyme inhibition | purified NadD enzyme, colorimetric absorbance read-out | inhibition, % at 20 µM | 0.78% of 360,000 active | AID 602399; in the data active means inhibition above about 26%
# Granule exo inh: blocks lytic granule exocytosis | 0.66% of 360,000 active | AID 651702 | TALL-104 LAMP-1 surface exposure, flow cytometry; cells stimulated with thapsigargin and PMA | inhibition, % at 10 µM;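 active means inhibition above about 55%, limit read from the data; inconclusive means no clear call, values can overlap the other calls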
# GRK2 aptamer HTS: human GRK2 inhibition via aptamer displacement | P25098 | bead flow cytometry, FAM-aptamer displacement from GRK2 | inhibition of aptamer binding, % at 10 µM | 0.59% of 330,000 active | AID 488847;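 active means inhibition of aptamer binding above 40%, roughly 3 SD of noise, on plates passing a quality check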;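 further: median bead fluorescence of bound FAM aptamer so fluorescent compounds give negative values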
# PP1 counter: PP1-alpha (human) inhibition in PP5 counter-screen | P62136 | purified PP1alpha, OMFP fluorescence | inhibition, % at 6.7 µM | 0.9% of 320,000 active | AID 2235;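 active means inhibition above the mean inhibition of all tested compounds plus 3 SD, computed separately for each screening campaign, cut at about 15% in these data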
# Target sequence (P62136 whole entry, looked up): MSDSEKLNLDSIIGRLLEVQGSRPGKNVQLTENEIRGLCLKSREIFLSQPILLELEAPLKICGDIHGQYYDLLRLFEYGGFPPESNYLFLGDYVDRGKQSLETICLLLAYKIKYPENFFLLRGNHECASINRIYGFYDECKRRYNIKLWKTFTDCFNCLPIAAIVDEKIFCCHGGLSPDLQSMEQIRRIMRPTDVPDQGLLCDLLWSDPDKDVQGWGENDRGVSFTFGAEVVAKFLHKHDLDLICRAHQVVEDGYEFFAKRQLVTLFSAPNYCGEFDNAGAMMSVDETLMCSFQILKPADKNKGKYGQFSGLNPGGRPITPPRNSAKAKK
# B2AR ag: human beta-2 adrenergic receptor agonism by FAP | response, % (no concentration beside the values) | Am2.2-beta2AR cells, FAP receptor internalization, flow cytometry | P07550 | 0.43% of 340,000 active;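 active means response above a set limit, near 3 SD of response in nonfluorescent compounds, cut at about 42% in these data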
# The depositor's hits bear a star; ? = inconclusive; / = no result given. An excerpt weighted towards active compounds, which were near 2.9% of everything screened.
SMILES,NadD block,Granule exo inh,GRK2 aptamer HTS,PP1 counter,B2AR ag
Cc1ccc(Cl)cc1N1CCN(C(=O)CSc2ccsc2[N+](=O)[O-])CC1,21,-2,1,17*,4
Cc1ccc2nc(/C(C#N)=C\c3ccc(N4CCCCC4)c([N+](=O)[O-])c3)[nH]c2c1,39*,2,39,3,7
COc1cc(C2Nc3cccc4cccc(c34)N2)ccc1O,59*,2,0,-1,15
COc1cc(C(=O)NC(=S)NC(C)C)cc(OC)c1OC,-1,-5,0,-10,78*
O=C(N/N=C\c1c(O)ccc2ccccc12)c1ccc(S(=O)(=O)N2CCCCC2)cc1,46*,0,0,1,-158
Cc1ccccc1C(=O)NC1CCN(C(=O)Nc2ccccc2Cl)CC1,-1,-2,0,-4,0
Cc1cc(F)ccc1NC(=O)C1CCCO1 (configuration not stated),-11,8,0,-3,-4
CN(C)c1ccc(P(=O)(OCc2ccccc2)C(O)c2ccccc2)cc1 (configuration not stated),-7,7,0,-4,-4
NC(=O)CSc1nc(O)cc(=O)n1-c1ccccc1,-4,-3,0,-3,-4
COc1ccc(CN2C(=O)CCCC2(C)c2nc3ccccc3[nH]2)cc1 (configuration not stated),1,6,/,/,/
O=C(O)c1cc(N/N=C/c2ccc(-c3ccccc3)cc2)ccc1Cl,4,10,43*,/,4
CCN1CCN(Cc2ccc(NC(=O)c3ccc(C)c(NC(=O)C(=O)c4c[nH]c5ccccc45)c3)cc2C(F)(F)F)CC1,11,4,0,15,50*
O=C1CCCN1CCC(=O)N1CCCC(N2CCN(c3ccccc3F)CC2)C1 (configuration not stated),2,-13,0,-2,3
Cc1ccc(OCC(=O)NC2=NCCS2)cc1,6,-2,0,-1,1
CCCS(=O)(=O)NC(=O)C1(C)CCCN(C(=O)COc2ccc(Cl)cc2Cl)C1 (configuration not stated),5,5,/,/,/
O=C(O)COc1ccccc1C(Nc1ccccn1)c1cc(Cl)c2cccnc2c1O (configuration not stated),38*,0,0,6,0
CCc1cc(C(=O)N=Nc2c(O)[nH]c3ccc([N+](=O)[O-])cc23)c2ccccc2n1,27,-6,0,16*,15
O=C(N/N=C/c1ccc(O)cc1O)c1ccc(CN2C(=O)c3cccc4cccc2c34)cc1,44*,-2,0,14,8
C=C(C)Cn1c(SCC(=O)N/N=C/c2c(O)ccc3ccccc23)nc2ccccc2c1=O,35*,6,0,0,-3
Cc1cc(C(=O)N/N=C/c2cc(N=Nc3ccccc3)ccc2O)n[nH]1,8,6,1,15*,-3
O=C(/C=C/c1ccco1)N1CCN(S(=O)(=O)c2cccc([N+](=O)[O-])c2)CC1,8,3,79*,/,0
CC(=O)NCCNc1nc2cc(-c3cnn(CCC(C)C)c3)sc2c(=O)n1C,1,2,/,/,/
COc1cc(C2C(C#N)=C(N)Oc3cc(N)ccc32)cc(OC)c1OC (configuration not stated),7,4,3,0,50*
COc1cccc(NC(=O)COC(=O)CNC(=O)C2CCCCC2)c1,0,0,2,-1,14
CCOc1ccc(/C=C2/SC(=S)N(CCC(=O)Nc3ccc(C(=O)O)cc3)C2=O)cc1,38*,5,18,-1,12
SMILES,NadD block,Granule exo inh,GRK2 aptamer HTS,PP1 counter,B2AR ag
NS(=O)(=O)c1ccc(N=Nc2c(O)c(C(=O)O)cc3ccccc23)cc1,31*,-3,1,12,4
CCC(=O)OC1(C)C(=O)C=C2C=C(c3ccsc3)OC=C2C1=O (configuration not stated),21,2,4,0,5
CC(C)(C(=O)N1CCC1(C)C(=O)NS(=O)(=O)c1cccc(Cl)c1)c1ccccc1 (configuration not stated),-4,5,/,/,/
COc1ccc(CCn2c(O)cc3nn(-c4nc5ccccc5s4)c(=O)c-3c2C)cc1,73*,-4,1,17*,-28
CC(C)(C)c1cc(NC(=O)CSc2nncs2)n(-c2ccccc2)n1,-1,-8,0,-4,-10
CSc1cccc(NC(=O)c2nnn(CC(=O)Nc3cc(C)cc(C)c3)c2N)c1,2,-13,0,16*,-14
O=S(=O)(c1ccc(OC(F)(F)F)cc1)N1CCCC(N2CCOCC2)C1 (configuration not stated),-2,8,0,-1,-7
CC1(C)CC[C@]2(C(=O)O[C@@H]3O[C@H](CO)[C@@H](O)[C@H](O)[C@H]3O)CC[C@]3(C)C(=CCC4[C@@]5(C)CC[C@H](O[C@@H]6O[C@H](C(=O)O)[C@@H](O[C@H]7OC[C@@H](O)[C@@H](O)[C@@H]7O)[C@H](O)[C@H]6O)C(C)(C)C5CC[C@]43C)[C@@H]2C1 (some centres not stated),9,56*,0,/,5
O=c1c2cc(Br)ccc2nc(-c2ccccc2)n1O,-4,9,1,1,-2
CCc1ccccc1NC1=CC(=O)CC(C)(C)C1,3,1,0,-2,34
CC1(C)CC(=O)C(=Cc2cn(CCC#N)nc2-c2ccc(Cl)cc2)C(=O)C1,16,74*,2,5,17
CCC(=O)Nc1ccc(C(=O)N/N=C/c2cc(Br)c(OC)cc2OC)cc1,1,0,2,-3,-10
O=C(O)c1cccc(-n2cccc2/C=C2\SC(=O)N(Cc3ccccc3F)C2=O)c1,18,1,45*,-2,2
NC(Cc1ccccc1)c1csc(Nc2ccc(C(=O)c3ccccc3)cc2)n1 (configuration not stated),9,11,/,/,/
Cc1csc(NC(=O)CSc2nc3[nH]c(=O)cc(O)c3s2)n1,6,-8,/,/,93*
COc1cc2[nH]c(=O)n(CCCC(=O)N3CC=C(c4ccccc4)CC3)c(=O)c2cc1OC,7,-1,2,-2,1
OC(CNCCN1CCNCC1)Cc1ccccc1 (configuration not stated),-6,-2,/,/,-42
COC(=O)C1OCOC2C(C(=O)OC)OCOC12 (configuration not stated),-7,-11,/,/,1
COC(=O)c1ccc(C2/C(=C(\O)c3ccc4c(c3)OCCO4)C(=O)C(=O)N2CCCN2CCOCC2)cc1 (configuration not stated),0,-7,1,5,2
Cc1cccc2cc(C#N)c(N3CCN(C)CC3)nc12,-2,2,0,-2,-2
CCC(=O)N(CC)C1=C(O)c2ccccc2C(=O)C1=O,0,92*,4,-4,12
CCn1nc(C)cc1C(=O)Sc1cccc(Cl)c1,-3,68*,2,-4,1
Cc1ccc(CNC(=S)Nc2ccc(C)c([N+](=O)[O-])c2)cc1,-7,-2,50*,1,-3
